Assay results as given in PubChem BioAssay AID1053205 (Broad Institute, 2014).
Potency and affinity values are given separately. Results filed as inconclusive are left out.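 The calls were made as follows: active = compounds lowering the FRET ratio whose fitted half-maximal concentration is at most twice their top tested dose; inconclusive = flat partial drop between 30 and 70 percent, or bad fit; inactive = the rest.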

Each compound was assayed against Voltage-dependent L-type calcium channel subunit alpha-1D (Homo sapiens) (UniProt Q01668) (assay: inhibitors of CaV1.3 ICDI-IQ binding, dose response, cell-based, HEK293, YFP-IQ/CFP-ICDI FRET, cherry-picks (AID 1053205;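 also: 0% = median of neutral control wells and -100% = median of positive control wells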)). Settings: HEK293 YFP-IQ/CFP-ICDI FRET ratio, 10 min; series mostly up to 35 µM; FRET change, negative = inhibition: at the top concentration.
Sequence of Voltage-dependent L-type calcium channel subunit alpha-1D (Homo sapiens) (Q01668 whole entry, looked up): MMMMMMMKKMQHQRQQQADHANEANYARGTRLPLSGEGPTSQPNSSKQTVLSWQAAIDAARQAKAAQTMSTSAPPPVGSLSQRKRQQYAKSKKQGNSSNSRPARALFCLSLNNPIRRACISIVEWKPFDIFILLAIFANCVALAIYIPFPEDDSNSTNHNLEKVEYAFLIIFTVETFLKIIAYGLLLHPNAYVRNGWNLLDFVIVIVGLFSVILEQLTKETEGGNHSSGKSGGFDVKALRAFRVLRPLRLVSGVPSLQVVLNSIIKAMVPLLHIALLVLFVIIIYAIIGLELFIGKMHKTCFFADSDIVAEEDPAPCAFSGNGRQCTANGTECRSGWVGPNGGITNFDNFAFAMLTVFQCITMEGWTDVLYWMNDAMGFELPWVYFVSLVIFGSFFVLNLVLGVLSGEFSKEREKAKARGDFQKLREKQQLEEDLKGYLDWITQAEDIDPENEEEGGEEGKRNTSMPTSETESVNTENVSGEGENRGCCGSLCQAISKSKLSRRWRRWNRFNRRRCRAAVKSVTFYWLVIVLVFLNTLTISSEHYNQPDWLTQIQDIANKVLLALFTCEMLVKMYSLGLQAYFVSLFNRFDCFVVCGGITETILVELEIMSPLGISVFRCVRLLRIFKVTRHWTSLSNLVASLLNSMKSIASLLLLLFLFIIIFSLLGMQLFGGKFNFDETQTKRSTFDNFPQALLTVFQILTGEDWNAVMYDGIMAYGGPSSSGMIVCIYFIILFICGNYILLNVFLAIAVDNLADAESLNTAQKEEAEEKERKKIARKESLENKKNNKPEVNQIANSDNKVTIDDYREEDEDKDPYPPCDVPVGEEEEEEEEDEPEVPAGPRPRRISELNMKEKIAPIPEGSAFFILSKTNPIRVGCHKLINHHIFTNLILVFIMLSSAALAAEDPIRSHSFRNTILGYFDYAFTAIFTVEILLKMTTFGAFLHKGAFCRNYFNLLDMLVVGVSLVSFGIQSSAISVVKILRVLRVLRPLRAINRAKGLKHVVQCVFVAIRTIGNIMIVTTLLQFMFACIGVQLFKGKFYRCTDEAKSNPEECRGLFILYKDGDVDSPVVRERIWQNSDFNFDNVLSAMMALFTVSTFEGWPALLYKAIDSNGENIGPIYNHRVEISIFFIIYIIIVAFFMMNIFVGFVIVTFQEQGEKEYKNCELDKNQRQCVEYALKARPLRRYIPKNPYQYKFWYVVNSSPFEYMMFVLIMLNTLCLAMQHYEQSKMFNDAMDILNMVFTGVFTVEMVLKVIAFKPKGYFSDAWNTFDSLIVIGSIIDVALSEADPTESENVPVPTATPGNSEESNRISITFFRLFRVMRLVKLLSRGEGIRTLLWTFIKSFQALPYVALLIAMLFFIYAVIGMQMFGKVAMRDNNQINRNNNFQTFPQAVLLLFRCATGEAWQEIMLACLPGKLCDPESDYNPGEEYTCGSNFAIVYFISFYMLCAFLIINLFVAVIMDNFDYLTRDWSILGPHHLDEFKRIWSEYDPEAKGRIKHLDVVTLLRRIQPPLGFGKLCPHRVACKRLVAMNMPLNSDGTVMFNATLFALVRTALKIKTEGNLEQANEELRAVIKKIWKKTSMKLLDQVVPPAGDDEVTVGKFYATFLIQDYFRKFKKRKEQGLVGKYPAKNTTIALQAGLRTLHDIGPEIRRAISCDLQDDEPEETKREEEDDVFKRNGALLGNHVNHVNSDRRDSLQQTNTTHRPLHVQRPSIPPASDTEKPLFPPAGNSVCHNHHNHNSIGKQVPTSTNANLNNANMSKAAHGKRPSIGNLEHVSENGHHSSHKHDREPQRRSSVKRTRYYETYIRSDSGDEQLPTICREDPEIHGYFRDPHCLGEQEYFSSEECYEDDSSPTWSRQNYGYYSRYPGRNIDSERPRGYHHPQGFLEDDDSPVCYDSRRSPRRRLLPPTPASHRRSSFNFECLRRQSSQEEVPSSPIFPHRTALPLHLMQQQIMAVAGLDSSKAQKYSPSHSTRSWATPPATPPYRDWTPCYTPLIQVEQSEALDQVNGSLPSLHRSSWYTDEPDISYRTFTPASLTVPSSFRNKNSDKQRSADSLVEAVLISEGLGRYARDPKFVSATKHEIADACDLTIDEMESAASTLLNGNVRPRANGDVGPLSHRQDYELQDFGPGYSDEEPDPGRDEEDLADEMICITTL

FRET change, negative = inhibition, inactive:
c1ccc2cc3c(NCCN4CCOCC4)ccnc3cc2c1 241%
CN(C)CCOCCOc1ccc(Cl)c2ccccc12 8.55%
CCc1nc2ccc(C(=O)NCCc3c[nH]c4ccccc34)cn2c1N(C=O)CCC(C)C 64.1%
Cc1ccc(OCC(=O)NNc2c3ccccc3nc3ccccc23)cc1 8.32%
CCOc1ccc(-n2c(SCC(=O)Nc3nccs3)nnc2-c2ccoc2C)cc1 -21.4%
O=C(O)c1ccc(N2N=C(c3ccccc3)CC2c2ccccc2)cc1 (configuration not stated) 177%
C=CCN1C(=S)CC(c2ccccc2)=Nc2ccccc21 -11.7%
Cc1cccn2c(=O)c3cc(C(=O)NCc4ccco4)c(=N)n(CCc4ccccc4)c3nc12 178% [at 16 µM]
CCOC(=O)c1cc2c(=O)n3ccccc3nc2n(C(C)C)c1=NC(=O)c1ccco1 208% [at 8 µM]
CC(C)(C)c1csc(N/N=C/c2ccc(O)cc2)n1 -17.3%
N#Cc1ccc(OCC(=O)OCC(=O)N2CCc3ccccc32)cc1 -4.01%
O=C(NNc1cc(N2CCCC2)nc(N2CCCC2)n1)c1ccc([N+](=O)[O-])cc1 -22.5%
CC(=O)c1sc(N/N=C\c2ccc(N(C)C)cc2)nc1C 204%
Cc1ccc2nc3c(cc(C(=O)NCc4ccccc4)c(=N)n3CCCn3ccnc3)c(=O)n2c1 404%
CCOC(=O)c1cc2c(=O)n3cccc(C)c3nc2n(CC(C)C)c1=NC(=O)c1ccco1 159% [at 8 µM]
Nc1cccc2c1C(=O)N(c1ccccc1)C2=O 468%
Cn1nc(-c2ccc(Cl)cc2)c2cc(C(=O)N3CCN(c4ccccc4)CC3)sc21 11.8%
